Laboratory results: PubChem BioAssay AID720664 (National Center for Advancing Translational Sciences (NCATS), 2013)
Inconclusive results are not listed. Entries that show only a call come without a potency. The source made the active and inactive calls. Calls follow the shape of the dose curve; as a rule, active = well fitted inhibition curve with a large enough effect; inconclusive = small, poorly fitted or top-dose-only effect; inactive = flat fitted curve, though single readings scatter.

Molecular target: Galactokinase (Homo sapiens) (UniProt P51570)
Test: qHTS for Inhibitors of Human Galactokinase (GALK): SAR round 3
Summary of the method: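 Human GALK (5 nM) with 35 µM ATP and 100 µM galactose in 20 mM HEPES pH 8.0, 5 mM MgCl2, 60 mM NaCl reacted 1 h at room temperature. Luminescent ADP detection was used; qHTS retest of cherry-picked actives.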

Galactokinase (Homo sapiens), sequence (P51570 whole entry, looked up): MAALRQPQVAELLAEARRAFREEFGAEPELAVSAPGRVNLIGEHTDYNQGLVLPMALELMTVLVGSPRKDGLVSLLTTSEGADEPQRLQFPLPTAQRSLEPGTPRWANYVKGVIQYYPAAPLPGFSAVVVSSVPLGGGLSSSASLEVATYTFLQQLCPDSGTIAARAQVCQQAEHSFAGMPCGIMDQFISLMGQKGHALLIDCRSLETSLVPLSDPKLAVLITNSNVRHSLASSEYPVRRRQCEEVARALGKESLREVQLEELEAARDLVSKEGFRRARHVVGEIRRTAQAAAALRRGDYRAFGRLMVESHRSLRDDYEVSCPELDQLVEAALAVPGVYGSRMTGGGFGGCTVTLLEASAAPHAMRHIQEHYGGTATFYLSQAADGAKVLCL

**Q.** `CC1=C(C(=O)Nc2ccc(Cl)cc2)C(c2ccccc2Br)N=C(Nc2nc3ccccc3o2)N1` (centres undefined) was tested. Which Potency did it give?
**A.** inactive

**Q.** For `O=C1CCCC2=C1C(c1[nH]ncc1Cl)NC(=NCCc1ccc(O)cc1)N2` (centres undefined), which Potency is on record?
**A.** inactive

**Q.** For `O=C1C2=C(CN1c1ccccc1)NC(Nc1nc3ccccc3o1)=NC2c1ccccc1Cl` (centres undefined), which Potency is on record?
**A.** inactive

**Q.** Which Potency does the source give for `O=C1CCCC2=C1C(c1ccncc1Cl)N=C(Nc1nc3ccccc3o1)N2` (centres undefined) here?
**A.** 19.3 µM (active)

**Q.** How did the Potency turn out when `CN(Cc1ccccc1)C(=O)C1CCN(Cc2cccc3ccccc23)CC1` was run?
**A.** inactive

**Q.** `Cn1cnc(CN=C2NC3=C(C(=O)CCC3)C(c3[nH]ncc3Cl)N2)c1` (centres undefined) was tested. Which Potency did it give?
**A.** inactive

**Q.** For `COC(=O)c1ccc2nc(NC3=NC(c4[nH]ncc4Cl)C4=C(CCCC4=O)N3)oc2c1` (centres undefined), which Potency is on record?
**A.** inactive

**Q.** Which Potency does the source give for `O=C1CCCC2=C1C(c1[nH]ncc1Cl)NC(=S)N2` (centres undefined) here?
**A.** inactive

**Q.** With `CC1=C(C(=O)NC2CCCC2)C(c2[nH]ncc2Cl)N=C(Nc2nc3ccccc3o2)N1` (centres undefined) as the compound, how does the Potency read?
**A.** inactive

**Q.** With `Cc1ccc(C2N=C(Nc3nc4ccccc4o3)NC3=C2C(=O)CCC3)cc1` (centres undefined) as the compound, how does the Potency read?
**A.** inactive

**Q.** With `COc1ccccc1C1N=C(Nc2nc3ccccc3o2)NC2=C1C(=O)CCC2` (centres undefined) as the compound, how does the Potency read?
**A.** inactive

**Q.** How did the Potency turn out when `CC(C)c1nc(Nc2nc3ccccc3o2)nc2c1CCCC2` was run?
**A.** inactive

**Q.** Which Potency does the source give for `O=C1NC2=C(C(=O)CCC2)C(c2ccccc2Cl)N1` (centres undefined) here?
**A.** inactive

**Q.** For `O=C1CCCC2N=C(Nc3nc4ccccc4o3)CC(c3ccccc3Cl)C12` (centres undefined), which Potency is on record?
**A.** inactive

**Q.** `CCOC(=O)c1cnc(NC2=NC(c3ccccc3Cl)C3=C(CCCC3=O)N2)o1` (centres undefined) was tested. Which Potency did it give?
**A.** inactive

**Q.** `O=C1CCCC2=C1C(c1[nH]ncc1Cl)N=C(Nc1ccccn1)N2` (centres undefined) was tested. Which Potency did it give?
**A.** inactive

**Q.** How did the Potency turn out when `N#CC1=C(Nc2nc3ccccc3o2)OC2=C(C(=O)CCC2)C1c1[nH]ncc1Cl` (centres undefined) was run?
**A.** inactive

**Q.** For `COc1cccc2nc(Nc3nc4ccccc4o3)nc(-c3ccccc3Cl)c12`, which Potency is on record?
**A.** inactive

**Q.** `CC1=C(C(=O)Nc2nc3ccccc3s2)C(c2nn(C)cc2Cl)N=C(Nc2nc3ccccc3o2)N1` (centres undefined) was tested. Which Potency did it give?
**A.** inactive

**Q.** How did the Potency turn out when `CC1=C(C(=O)n2ccc3ccccc32)C(c2ccccc2Br)N=C(Nc2nc3ccccc3o2)N1` (centres undefined) was run?
**A.** inactive

**Q.** `O=C1CCCC2=C1C(c1[nH]ncc1Cl)N=C(Nc1nc3cc([S+](=O)([O-])N4CCOCC4)ccc3o1)N2` (centres undefined) was tested. Which Potency did it give?
**A.** inactive

**Q.** Which Potency does the source give for `O=C1CCCC2=C1C(c1ccc(F)cc1)N=C(Nc1nc3ccccc3o1)N2` (centres undefined) here?
**A.** inactive

**Q.** `O=C1CCCC2=C1C1(CCCOC1)N=C(Nc1nc3ccccc3o1)N2` (centres undefined) was tested. Which Potency did it give?
**A.** inactive

**Q.** `O=C1CCCC2=C1C1(CCCC1)N=C(Nc1nc3ccccc3n1Cc1ccccc1)N2` was tested. Which Potency did it give?
**A.** inactive

**Q.** How did the Potency turn out when `O=C1CCCC2=C1C(c1[nH]ncc1Cl)N=C(Nc1nc3cc(Cl)ccc3o1)N2` (centres undefined) was run?
**A.** inactive

**Q.** How did the Potency turn out when `O=C1CCCC2=C1C(c1[nH]ncc1Cl)N=C(Nc1nc3ccccc3s1)N2` (centres undefined) was run?
**A.** inactive

**Q.** Which Potency does the source give for `O=C1CCCC2=C1C(c1cccc(C(F)(F)F)c1)N=C(Nc1nc3ccccc3o1)N2` (centres undefined) here?
**A.** inactive

**Q.** Which Potency does the source give for `Cc1nc(C2=NC(c3ccccc3Cl)C3=C(CCCC3=O)N2)cs1` (centres undefined) here?
**A.** inactive

**Q.** For `O=C1CCCC2=C1C(c1[nH]ncc1Cl)N=C(Nc1nc3cccc(Cl)c3o1)N2` (centres undefined), which Potency is on record?
**A.** inactive

**Q.** Which Potency does the source give for `O=c1cc(CN2CCCN(c3ccc(C(F)(F)F)cn3)CC2)nc2ccccn12` here?
**A.** inactive

**Q.** For `O=C1CCCC2=C1C(c1cccnc1)N=C(Nc1nc3ccccc3o1)N2` (centres undefined), which Potency is on record?
**A.** inactive

**Q.** Which Potency does the source give for `CC1(C)CC(=O)C2=C(C1)NC(Nc1nc3ccccc3o1)=NC21CCCCC1` here?
**A.** inactive

**Q.** How did the Potency turn out when `COC(=O)c1ccccc1NC(=O)c1ccccc1OC(F)F` was run?
**A.** inactive

**Q.** `O=C1CCCC2=C1C(c1ncccc1Br)N=C(Nc1nc3ccccc3o1)N2` (centres undefined) was tested. Which Potency did it give?
**A.** inactive

**Q.** For `Cn1cccc1CN=C1NC2=C(C(=O)CCC2)C(c2[nH]ncc2Cl)N1` (centres undefined), which Potency is on record?
**A.** inactive

**Q.** How did the Potency turn out when `CC1=C(C(=O)Nc2ccon2)C2(CCCC2)N=C(Nc2nc3ccccc3o2)N1` was run?
**A.** 17.2 µM (active)

**Q.** How did the Potency turn out when `O=C1CCCC2=C1C(c1[nH]ncc1Cl)NC(=NCc1nccs1)N2` (centres undefined) was run?
**A.** inactive

**Q.** `O=C1CCCC2=C1C(c1[nH]ncc1Cl)NC(=NCc1cccs1)N2` (centres undefined) was tested. Which Potency did it give?
**A.** inactive

**Q.** Which Potency does the source give for `O=C1CCCC2=C1C(c1[nH]ncc1Cl)NC(=NCCc1ccccc1)N2` (centres undefined) here?
**A.** inactive
